# Tau fluor cs = counter-screen for tau fibril formation inhibitors. tau K18 P301L Alexa594 fluorescence, heparin fibrillization. Potency, µM (highest dose often 57.7 µM), for the others: at the top dose activity change, negative = decrease. hit rate 0.93% among 280,000; further: nearly all actives have a fitted effect of over 55% in size
#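 Human K18 P301L tau (15 uM unlabeled plus 0.24 uM Alexa 594-labeled, final) in 100 mM sodium acetate pH 7 was mixed with compound and 20 uM heparin and incubated 6 hr at 37 C.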
# Tau ThT inhib = tau fibrillization inhibition (ThT binding); recombinant tau K18 P301L (four-repeat tau fragment), heparin-induced fibrillization, ThT fluorescence; AID 1460; hit rate 2.1% among 270,000; Potency, µM (highest dose often 57.4 µM), for the others: at the highest dose activity, negative = inhibition, most hits filed as inhibitors; further: nearly all actives have a fitted effect of over 55% in size
#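 In this qHTS, human K18 P301L tau is incubated with compound and heparin for 6 hr at 37 C, and Thioflavin T fluorescence then reports fibril load.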
# ALDH1A1 block = blocks purified human ALDH1A1 activity | hit rate 7.3% among 220,000 | Potency, µM (series often up to 75.3 µM), for the others: top-dose activity, negative = inhibition, actives largely listed as inhibitors | Purified ALDH1A1, NADH fluorescence, propionaldehyde substrate | AID 1030 | P00352; active means well fitted inhibition curve with a large enough effect, not every such curve was filed as active; inconclusive means small, poorly fitted or top-dose-only effect, or another doubt; inactive means no such curve, though single readings can be large or run the other way;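 further: plate controls were no enzyme wells and a reference inhibitor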
# Target sequence (P00352 whole entry, looked up): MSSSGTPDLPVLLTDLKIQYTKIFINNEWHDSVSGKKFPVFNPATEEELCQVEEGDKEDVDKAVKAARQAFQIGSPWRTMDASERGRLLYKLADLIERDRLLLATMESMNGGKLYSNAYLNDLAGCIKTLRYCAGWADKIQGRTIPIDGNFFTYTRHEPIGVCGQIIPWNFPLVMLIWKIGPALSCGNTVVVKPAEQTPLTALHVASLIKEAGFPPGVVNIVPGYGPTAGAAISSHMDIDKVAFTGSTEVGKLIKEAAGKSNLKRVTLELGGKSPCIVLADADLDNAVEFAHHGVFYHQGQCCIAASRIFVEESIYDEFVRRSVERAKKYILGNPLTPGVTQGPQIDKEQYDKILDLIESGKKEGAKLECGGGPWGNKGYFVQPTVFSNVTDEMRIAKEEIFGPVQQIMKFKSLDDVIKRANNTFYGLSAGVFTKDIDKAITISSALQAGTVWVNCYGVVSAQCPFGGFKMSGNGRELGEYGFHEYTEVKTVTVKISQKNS
# KDM4E inh = blocks human JMJD2E demethylase activity. JMJD2E catalytic domain, FDH-coupled NADH fluorescence (FDH is formaldehyde dehydrogenase). hit rate 1.6% among 230,000. AID 2147. B2RXH2. Potency, µM (titrated, usually from 57.1 µM), for inactives: at the top dose activity change, negative = inhibition, actives largely listed as inhibitors; active means well fitted inhibition curve with a large enough effect, not every such curve was filed as active; inconclusive means small, poorly fitted or top-dose-only effect, or another doubt; inactive means no such curve, though single readings can be large or run the other way;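 further: 0% = wells with enzyme and -100% = buffer wells without enzyme; nearly all actives have a fitted effect of over 50% in size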
# HPGD block = inhibitors of human 15-hydroxyprostaglandin dehydrogenase (HPGD); P15428; purified HPGD, NADH fluorescence kinetic, PGE2 substrate; Potency, µM, for the others: top-dose activity change, negative = inhibition, actives largely listed as inhibitors; hit rate 4.3% among 150,000; AID 894; active means well fitted inhibition curve with a large enough effect, not every such curve was filed as active; inconclusive means small, poorly fitted or top-dose-only effect, or another doubt; inactive means no such curve, though single readings can be large or run the other way
#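 NADH formation kinetics: reaction with 30 uM PGE2 and 1 mM NAD+ (final), 20 nM enzyme, Tris-HCl pH 8 with Tween 20, after 15 min compound preincubation at room temperature. Fluorescence change, last versus first of five reads.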
# Tau fibril FP = tau fibrillization inhibition (FP); P10636; K18 P301L tau heparin fibrillization, Alexa594 FP, 6 h; Potency, µM (top dose mostly 57.7 µM), without a hit: at the top dose activity, negative = inhibition, most hits filed as inhibitors; hit rate 0.39% among 280,000; AID 1468; further: nearly all actives have a fitted effect of over 55% in size
#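 Quantitative HTS format: compounds meet 15 uM recombinant K18 P301L tau and Alexa 594-tau tracer in 100 mM sodium acetate pH 7; 20 uM heparin triggers fibrillization at 37 C over 6 hr; FP gives the signal.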
# * marks the source's active call; other numbers are inactive results; ? = inconclusive; · = no result shown; ! = not confirmed by another sample; [ ] = dose if it differs, or a comment. Shown are actives, neighbours in structure and some others; about 9.9% of the full set was active somewhere. Unless noted, the call rests on the fitted dose curve; in most records, active means well fitted curve in the direction sought with a large enough effect; inconclusive means small, poorly fitted or top-dose-only effect, or another doubt; inactive means no such curve, though single readings can be large; an effect the other way counts as inactive or inconclusive. Unless noted, on the % scale 0 is the no-effect control and ±100 the full control effect; potency means the concentration at half of the fitted maximal effect.
SMILES,Tau fluor cs,Tau ThT inhib,ALDH1A1 block,KDM4E inh,HPGD block,Tau fibril FP
COc1ccc(N(C(=O)c2ccc(C(C)(C)C)cc2)S(=O)(=O)c2ccc(Cl)cc2)cc1,-12%,-14%,·,·,·,0%
CCOC(=O)C1CCCN(c2c(N3CCc4ccccc4C3)c(=O)c2=O)C1 (stereo unspecified),-9%,-8%,?,-5%,28µM*,1%
C/C(CC(=O)N1CCCC1)=N\NC(=O)c1cc2ccccc2cc1O,?,13µM*,·,?,·,-15%
CCCCC(CC)COCC1CO1 (stereo unspecified),·,·,13µM*,·,-7%,·
O=C(Nc1nnc(SCC(=O)N2CCCCC2)s1)c1cccs1,-3%,-6%,?,-1%,14µM*,-1%
CCn1c(CNC(=O)c2ccc(OC)cc2)nnc1SCC(=O)Nc1cccc(C)c1C,-4%,-1%,·,·,·,4%
O=C(O)c1nn2cc(CCO)cnc2c1Cl,-26%,-3%,?,?,·,-26%
Cc1ccc(C(=O)N2CCN(c3ccc(NC(=O)COc4ccccc4C)cc3)CC2)cc1,-21%,?,?,5%,·,4%
C=CCn1c(SCC(=O)c2cccs2)nc2sc(C)cc2c1=O,-17%,-20%,11µM*,-3%,?,0%
CC(NC(=O)C1CCC1)c1ccc(Cl)cc1 (stereo unspecified),3%,-4%,0%,5%,14µM*,3%
CC=C1C2C=C(C)CC1(N)c1ccc(=O)[nH]c1C2 (stereo unspecified),2%,1%,-2%,·,·,-8%
CS(=O)(=O)c1ccc(Cl)c(NC(=O)CCl)c1,-26%,?,3.2µM*,-2%,·,-8%
CC1=Nc2cccc3cccc(c23)N1,?,22µM*,0%,-16%,-12%,?
CCc1ccc(C(=O)NC2=NC(c3ccccc3F)CC(=O)N2)cc1 (stereo unspecified),-4%,2%,·,·,·,-9%
CC(NC(=O)/C=C/c1ccco1)c1nc2ccccc2n1Cc1cccc(Cl)c1 (stereo unspecified),-5%,-11%,14µM*,-7%,2%,-9%
CCn1c2c(c(=O)n3ncc(C(=O)Nc4ccc(F)c(Cl)c4)c13)CN(Cc1ccc(OC)cc1)CC2,-26%,?,·,·,·,-11%
Cc1cc(C(=O)OCC(=O)c2cccc([N+](=O)[O-])c2)c2ccccc2n1,-17%,-6%,-2%,-16%,-24%,12%
O=C(O)c1c(Cl)c(Cl)c(Cl)c(Cl)c1C(=O)Nc1ccc2cn[nH]c2c1,·,·,9%[13.5 µM],·,-8%,·
C[C@@H]1CN2[C@H](c3ccc(Br)cc3)[C@H](C)CC[C@H]2C(=O)O1,-1%[11.6 µM],-1%[11.5 µM],?,·,·,1%[11.6 µM]
COc1cc([N+](=O)[O-])ccc1-c1ccc(/C=N/NC(=O)c2ccccc2O)o1,?,1.6µM*,·,3%,·,4%
O=C(NN1C(=O)C2C(C1=O)C1C=CC2C12CC2)c1cccnc1 (stereo unspecified),-2%,-1%,-1%,-3%,·,-7%
CCOC(=O)C1=C(C)Nc2nc(SCC)nn2C1c1ccc(OC)cc1 (stereo unspecified),-9%,2%,?,-21%,-21%,-5%
CCCOc1ccc(C2C(=O)N(C3CCC(C)CC3)CC(=O)N2CCc2ccccc2)cc1OC (stereo unspecified),17%,1%,·,·,·,11%
CCCCC[C@H](O)/C=C/[C@H]1C=CC(=O)[C@@H]1C/C=C\CCCC(=O)O,-3%,-2%,40µM*!,-13%,22µM*!,0%
CCSc1ncc(/C=N/Nc2ccc([N+](=O)[O-])cc2)n1C,?,0.89µM*,5%,-6%,-10%,-12%
O=C(CSc1nnc(Cc2ccccc2)o1)NC1CC2CCC1C2 (stereo unspecified),-5%,-9%,?,-2%,-11%,-5%

# Screening results from PubChem.
